Assay results from paper PMC5540273 (PLoS ONE, 2017).

system: MLK2; details: concentration: 1 μM, replicates: in singlicate; n = 1
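Further: KINOMEscan kinase panel screen.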

**Q.** For `Cc1c(Cn2ccn3c(=O)cc(N4CCOCC4)nc23)cccc1C(F)(F)F` [GSK2289044], which “%Inh” value is on record?
**A.** 0%

**Q.** For `Cc1cccc(-c2nc(Nc3ccc4[nH]ncc4c3)c3ccccc3n2)n1` [GW857175], which “%Inh” value is on record?
**A.** 22%

**Q.** Which “%Inh” value does the source give for `COc1cc2nccc(Nc3ccc(NC(=O)c4ccc(C)cc4)c(O)c3)c2cc1OC.Cl` [GW440132] here?
**A.** 0%

**Q.** With `Cn1ccc2ncnc(Oc3cccc(C(=O)Nc4ccccc4)c3)c21` as the compound, how does the “%Inh” value read?
**A.** 6%

**Q.** With `Cc1csc(-c2nc(Nc3ccncc3)c3ccccc3n2)n1` [GW869640] as the compound, how does the “%Inh” value read?
**A.** 60%

**Q.** For `Clc1cc(Cl)cc(Nc2ccnc(Nc3cc(Cl)cc(Cl)c3)n2)c1` [GSK175726], which “%Inh” value is on record?
**A.** 0%

**Q.** `Cl.c1ccc(-c2n[nH]cc2-c2ccnc(-c3ccc(CN4CCOCC4)cc3)c2)nc1` [GW776245] was tested. Which “%Inh” value did it give?
**A.** 25%

**Q.** Which “%Inh” value does the source give for `O=C(O)COc1ncnc2cc(-c3ccc4[nH]ncc4c3)sc12` here?
**A.** 4%

**Q.** Which “%Inh” value does the source give for `CC(C)(C)c1ccc(C(=O)Nc2cn3cc(-c4cccnc4)ccc3n2)cc1` here?
**A.** 43%

**Q.** How did the “%Inh” value turn out when `COc1ccc(C2=C(Nc3cccc(C(=O)O)c3)C(=O)NC2=O)cc1` [SB-390765] was run?
**A.** 0%

**Q.** Which “%Inh” value does the source give for `Cc1cccc(-c2nc(Nc3cccc(C(N)=O)c3)c3ccccc3n2)n1` [GW876019] here?
**A.** 0%

**Q.** Which “%Inh” value does the source give for `O=C(Nc1n[nH]c2cc(-c3cccc(F)c3F)ccc12)C1CC1` [SB-733894] here?
**A.** 0%

**Q.** `CC(C)(C)c1ccc(C(=O)Nc2cn3cc(Cl)ccc3n2)cc1` was tested. Which “%Inh” value did it give?
**A.** 8%

**Q.** How did the “%Inh” value turn out when `CC1=C(C(=O)Nc2cc3cn[nH]c3cc2F)C(c2ccc(C(F)(F)F)cc2)CC(=O)N1` (centres unmarked) [GSK429286] was run?
**A.** 0%

**Q.** For `Fc1cc(Cl)ccc1Nc1ccnc2cc(-c3ccc(CN4CCCCC4)o3)ccc12` [GW560116], which “%Inh” value is on record?
**A.** 0%

**Q.** How did the “%Inh” value turn out when `O=C(Nc1n[nH]c2nc(-c3nccs3)c(Br)cc12)C1CCCC1` [SB-742609] was run?
**A.** 12%

**Q.** How did the “%Inh” value turn out when `COc1cccc(NC(=O)NC2CCN(c3ccnc(Nc4ccc(F)cc4)n3)C2)c1` (centres unmarked) [GSK1379721] was run?
**A.** 0%

**Q.** Which “%Inh” value does the source give for `Cc1cc(NCC(c2ccccc2)c2ccccc2)nc(NCc2ccc(C(F)(F)F)cc2)n1` [GW497681] here?
**A.** 0%

**Q.** Which “%Inh” value does the source give for `COC(=O)c1c(-c2ccccc2)c2cc(OC)ccc2c(=O)n1Cc1ccccc1` here?
**A.** 9%

**Q.** With `Cn1cncc1-c1ccc2ncnc(Nc3ccc(OCc4ccccc4)cc3)c2c1` [GW320571] as the compound, how does the “%Inh” value read?
**A.** 26%

**Q.** `Cc1ccc(NC(=O)Nc2cc(C(C)(C)C)nn2-c2ccccc2)cc1` [GSK1014915] was tested. Which “%Inh” value did it give?
**A.** 0%

**Q.** `O=C(Nc1n[nH]c2nc(-c3nccs3)c(Br)cc12)C1CC1` [SB-742251] was tested. Which “%Inh” value did it give?
**A.** 0%

**Q.** Which “%Inh” value does the source give for `O=C1NC(=O)C(N2CCc3ccccc32)=C1c1ccccc1Cl` [SB-373598] here?
**A.** 50%

**Q.** For `Cl.Oc1ccc(-c2nc(-c3ccccc3)[nH]c2-c2ccncc2)cc1` [SB-428218], which “%Inh” value is on record?
**A.** 0%

**Q.** With `Fc1cccc(COc2nnc(-c3ccc4c(c3)CCO4)o2)c1` as the compound, how does the “%Inh” value read?
**A.** 19%

**Q.** For `CS(=O)(=O)c1ccc(-c2c(-c3ncn[nH]3)sc(N3CCOCC3)c2C#N)cc1`, which “%Inh” value is on record?
**A.** 51%

**Q.** For `Cc1ccc(NC(=O)Nc2cccc(Cl)c2)cc1-c1ccc(C(=O)Nc2ccncc2)cc1` [GSK1398468], which “%Inh” value is on record?
**A.** 0%

**Q.** `Cc1cccc(-c2nc(Nc3ccncc3)c3ccccc3n2)n1` [GW855857] was tested. Which “%Inh” value did it give?
**A.** 7%

**Q.** For `Cc1cccc(-c2nc(-c3ccc(S(C)(=O)=O)cc3)sc2-c2ccnc(NCCc3ccccc3)c2)c1`, which “%Inh” value is on record?
**A.** 2%

**Q.** For `Cc1nnc(-c2ccc3occ(-c4ccc(S(C)=O)cc4)c3c2)[nH]1` (centres unmarked), which “%Inh” value is on record?
**A.** 3%

**Q.** `COc1ccc2nc(-c3cccc(C)n3)nc(Nc3ccncc3)c2c1` [GSK204919] was tested. Which “%Inh” value did it give?
**A.** 0%

**Q.** How did the “%Inh” value turn out when `O=c1cc(N2CCOCC2)nc2n(Cc3cccc(Cl)c3Cl)ccn12` [GSK2286295] was run?
**A.** 0%

**Q.** `COc1ccc(CNC(=O)NC2CCN(c3ccnc(Nc4cc(OC)c(OC)c(OC)c4)n3)C2)cc1` (centres unmarked) [GSK1379748] was tested. Which “%Inh” value did it give?
**A.** 21%

**Q.** Which “%Inh” value does the source give for `Cn1ccc2ncnc(Oc3ccc(NC(=O)Nc4ccccc4)cc3)c21` here?
**A.** 0%

**Q.** With `CCn1c(-c2ccccn2)nc2cnccc21` [SB-736398] as the compound, how does the “%Inh” value read?
**A.** 0%
